SRC3 inh = SRC3 coactivator transcriptional activity inhibitors, primary screen, cell-based, luminescence; actives 0.17% (n = 360,000); inhibition, % at 3.6 µM; HEK293 GAL4-SRC3 luciferase reporter; Nuclear receptor coactivator 3 (Homo sapiens), Q9Y6Q9;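 active = inhibition above a per-campaign cutoff, the mean of all compounds plus 3 SD, cut at about 60% in these data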;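 note: 0% = DMSO-treated cells and 100% = gossypol-treated cells at 36 µM; higher means less SRC3-driven luciferase light from the GAL4 reporter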
COUP-TFII inh = NR2F2 transcriptional activity inhibitors, primary screen, cell-based, luciferase reporter, HEK293T, luminescence; inhibition, % at 8.6 µM; HEK293T NGFI-A luciferase reporter; COUP transcription factor 2 (Homo sapiens), P24468; actives 0.7% (n = 370,000);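 active = inhibition above a per-plate cutoff, mean inhibition of test wells between control levels plus 3 SD, cut at about 38% in these data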;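 note: cells cotransfected with COUP-TFII expression vector driving the NGFI-A reporter; 0% = median of COUP-TF2 test wells and 100% = reporter-only cells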
Target sequence (P24468 whole entry, looked up): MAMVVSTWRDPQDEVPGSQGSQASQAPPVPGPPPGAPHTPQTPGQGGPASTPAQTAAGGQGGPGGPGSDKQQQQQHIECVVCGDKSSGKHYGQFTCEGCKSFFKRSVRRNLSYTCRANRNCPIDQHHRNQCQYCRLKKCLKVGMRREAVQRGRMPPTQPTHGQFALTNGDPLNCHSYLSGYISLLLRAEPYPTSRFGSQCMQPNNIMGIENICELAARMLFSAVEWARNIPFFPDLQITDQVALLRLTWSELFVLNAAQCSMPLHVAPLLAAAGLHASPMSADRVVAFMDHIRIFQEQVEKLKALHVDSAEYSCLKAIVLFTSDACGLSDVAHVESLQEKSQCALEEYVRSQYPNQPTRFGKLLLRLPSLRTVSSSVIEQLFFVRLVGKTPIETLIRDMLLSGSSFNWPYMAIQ
NR5A2 inv ag = LRH-1 (NR5A2) inverse agonists, primary screen, cell-based, luminescence, HEK293T, StAR-luciferase reporter; actives 0.13% (n = 360,000); inhibition, % at 3.6 µM; LRH-1 transfected, 24 h;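 active = inhibition above the mean inhibition of all tested compounds plus 3 SD, cut at about 73% in these data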;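 note: 0% = DMSO wells and 100% = reporter-only cells lacking LRH-1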
SRC1 inh = SRC1 coactivator transcriptional activity inhibitors, primary screen, cell-based, luminescence; Nuclear receptor coactivator 1 (Homo sapiens), Q15788; inhibition, % at 3.6 µM; actives 0.12% (n = 360,000); HEK293 GAL4-SRC1 luciferase reporter;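 active = inhibition above the campaign mean plus 3 SD, with each screening campaign given its own cutoff, cut at about 60% in these data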;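 note: 0% = DMSO treated cells and 100% = gossypol at 36 µM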
NCOA2 inhibitor = inhibition of GAL4-SRC2 driven luciferase reporter, primary screen, SRC2 inhibitor project, cell-based, luminescence; inhibition, % at 9 µM; Nuclear receptor coactivator 2 (Homo sapiens), Q15596; HEK293 GAL4-SRC2 luciferase reporter; actives 0.17% (n = 370,000);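 active = inhibition above the mean inhibition of all tested compounds plus 3 SD, set per campaign, cut at about 52% in these data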;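 note: 0% = DMSO treated cells and 100% = cells given Gossypol at 36 µM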
Gal4-VP16 ctr = Gal4-VP16 luciferase reporter inhibitors, counter-screen for COUP-TFII antagonist project, cell-based, luminescence, HEK293; shares compounds with COUP-TFII inh; inhibition, % at 8.5 µM; actives 25% (n = 2,500); AID 687007, 2013; in the data active = inhibition above about 13%
NR2F2 inh conf = NR2F2 transcriptional activity inhibitors, confirmation, cell-based, luciferase reporter, HEK293, triplicate | AID 687008, 2013 | HEK293 NGFI-A luciferase reporter, luminescence | shares compounds with COUP-TFII inh | actives 45% (n = 2,500) | inhibition, % at 8.5 µM;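 active = mean inhibition over three repeats above a set limit taken from the earlier primary screen, cut at about 38% in these data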;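 note: 100% = cells given the luciferase reporter alone without the COUP-TF2 vector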
Active calls of the source: *; / = not tested or not shown; ! = a repeat was not active. Only some compounds are listed: those with a hit (about 0.83% of all), similar ones and a draw of the others.

SMILES	SRC3 inh	COUP-TFII inh	NR5A2 inv ag	SRC1 inh	NCOA2 inhibitor	Gal4-VP16 ctr	NR2F2 inh conf
O=C(c1ccc(C(F)(F)F)cc1)C1CCCN(Cc2ccncc2)C1 (configuration not stated)	20	46*	21	-6	22	7	18
COc1ccc(CC2C(=O)NC(C)C(=O)N(C)C3C(=O)N(C)C(Cc4ccc(O)c(c4)Oc4ccc(cc4)C3O)C(=O)NC(C)C(=O)NC(C)C(=O)N2C)cc1 (configuration not stated)	94*	89*	99*	96*	75*	27*	91*
COC1CC2C=C(C)C=CC=CC(=O)NC(c3ccccc3)CC=CCCC(O)CC(=O)C2=C1O (configuration not stated)	78*	72*	99*	41	-42	50*	73*
CC(C)(C)c1ccc(CSc2cnn(C(C)(C)C)c(=O)c2Cl)cc1	12	71*	44	31	10	4	61*
CC(C)c1ccc(-n2c(O)c(C=NCCN3CCNCC3)c(=O)[nH]c2=S)cc1	-6	26	-8	11	2	/	/
O=C(O)c1ccc(-[n+]2c(-c3ccccc3)cc(-c3ccccc3)cc2-c2ccccc2)cc1	-1	4	8	-7	-19	/	/
O=C(N=Nc1c(O)[nH]c(=O)[nH]c1=O)C1COc2cc3ccccc3cc2O1 (configuration not stated)	1	-18	15	-21	-9	/	/
C=C1C(=O)OC2C1CCC(C)C1(O)C=CC(=O)C21C (configuration not stated)	-14	-5	-51	-54	-7	/	/
Cc1ccc(C(=O)NCCN2CCC3(CC2)C(=O)NCN3c2ccccc2)cc1	/	0	/	/	-7	/	/
COc1cccc(C2CC3C(=O)C=CC2N3Cc2ccccc2)c1 (configuration not stated)	14	3	9	4	-29	/	/
C=Cc1cc(OC)c2c(c1)c(=O)oc1c2cc(OC)c2c(O)ccc(C3OC(C)C(O)C(C)(O)C3O)c21 (configuration not stated)	38	59*	27	34	66*	24*	26
CC(=O)c1cn(Cc2ccccc2F)c2ccccc12	25	54*	38	35	-2	10	48*
C[n+]1c(-c2ccccc2)cc(CCCCc2cc(-c3ccccc3)[n+](C)c(-c3ccccc3)c2)cc1-c1ccccc1	21	0	8	-15	18	/	/
O=C(CN1C(=O)CN=C(c2ccccc2)c2cc(Cl)ccc21)NC1CCCCC1	/	7	/	/	22	/	/
CCOP(=O)(OCC)C1(O)C(=O)Nc2ccc(Br)cc21 (configuration not stated)	5	6	6	14	37	/	/
Cc1ccc2nc(-c3ccc(CN4CCC(n5nnc6ccccc65)CC4)cc3)c(-c3ccccc3)nc2c1	/	45*	/	/	19	-3	10
COC(=O)C1=C(c2cccc(OCc3ccccc3)c2)C[C@@H]2CC[C@H]1N2C(=O)NCCOc1ccccc1	10	14	2	-9	-1	/	/
CC(=O)c1c(C)n(Cc2ccccc2)c2ccc(O)cc12	28	9	1	17	17	/	/
O=C(c1ccc(Cl)cc1)C1CCCN(Cc2cccc3cccnc23)C1 (configuration not stated)	30	9	15	6	24	/	/
COP(=O)(OC)C(C)NC(=O)OCc1ccccc1 (configuration not stated)	/	20	/	/	/	/	/
COC(=O)C1=C(c2c(C)noc2C)C[C@@H]2CC[C@H]1N2C(=O)NCCNC(C)=O	-15	-5	1	-14	-2	/	/
CCCCn1c(NC(=O)c2ccco2)c(C(=O)OCC)c2nc3ccccc3nc21	-5	44*	31	3	0	0	2
CCC(=NCCc1c[nH]c2ccccc12)c1c(O)n(-c2ccc(C)cc2)c(=O)[nH]c1=O	0	-3	-8	-15	-11	/	/
S=P(c1ccccc1)(c1ccccc1)c1cnc2ccccn12	/	13	/	/	/	/	/
COc1ccc2nc(-c3ccc(CN4CCC(n5nnc6ccccc65)CC4)cc3)c(-c3ccccc3)nc2c1	/	19	/	/	2	/	/
SMILES	SRC3 inh	COUP-TFII inh	NR5A2 inv ag	SRC1 inh	NCOA2 inhibitor	Gal4-VP16 ctr	NR2F2 inh conf
O=C(NCCN1CCC2(CC1)C(=O)NCN2c1ccccc1)c1ccc(Cl)cc1	/	7	/	/	-14	/	/
COc1ccc(-c2cc(-c3ccccc3)[n+](C)c(-c3ccccc3)c2)cc1	70*	46*	74*	46	-15	16*	53*
O=C(Nc1ccncc1)c1cccn(Cc2ccccc2)c1=O	16	66*	38	14	14	-5	51*
COC(=O)C1=C(c2cccc(C#N)c2)C[C@@H]2CC[C@H]1N2C(=O)NCCOc1ccc(OC)cc1	-2	-4	-22	-10	-11	/	/
CN1/C(=C\C=C2C(=O)NC(=O)NC2=O)C(C)(C)c2ccccc21	-28	-4	-12	-7	-28	/	/
Cc1ccccc1CN1Cc2cnnn2-c2ccccc2C1C#N (configuration not stated)	14	39*	-17	19	48	5	2
CN(C)c1ccc(/C=C/c2cc[n+](C)c3ccccc23)cc1	67*!	84*	86*	68*!	-80	23*	82*
C[C@@H]1O[C@@H](O[C@H]2C[C@@H](O)[C@]3(CO)[C@@H]4C(CC[C@]3(O)C2)[C@@]2(O)CC[C@H](C3COC(=O)C3)[C@@]2(C)C[C@H]4O)[C@H](O)[C@H](O)[C@H]1O (some centres not stated)	67*	64*	99*	49	3	14*	58*
CN1CC[C@@H]2CN[C@H](c3ccccc3)C[C@@H]21	/	-2	/	/	1	/	/
